The structures appear in SMILES notation. The campaign covered roughly 100,000 compounds. About 770 (0.77%) were called active. Cut-off read from the data, not from the text of the source: active = inhibition above about 50%; inactive = the rest. The entries come from a sample that favours actives as a whole.

The target of the experiment is Gag-Pol polyprotein (Human immunodeficiency virus type 1 group M subtype B (isolate HXB2)) (UniProt P04585). The experiment in a line: RNase H inhibition, HIV 1 Gag Pol polyprotein, FRET biochemical assay, screening (AID 372). The following applies: HIV-1 RT RNase H, FRET RNA/DNA substrate fluorescence; at 10 µM; stronger effect = higher value.
In the case of `CC1=NNC(=O)/C1=C\c1cn(-c2ccccc2)nc1-c1ccc(Br)cc1`, the inhibition was 14% (inactive).
With `Cc1ccc(S(=O)(=O)Nc2ccc(S(=O)(=O)N3CCOCC3)cc2)cc1[N+](=O)[O-]` the figure was 0% (inactive); with `Clc1cccc(C=Nc2ccc(-c3ccc(N=Cc4cccc(Cl)c4Cl)cc3)cc2)c1Cl`, 17% (inactive); with `O=C(O)Cn1cc(/C=C2/C(=O)NC(=O)N(c3ccccc3F)C2=O)c2ccccc21`, 10% (inactive).
As to `CC(=O)C(=Nc1ccc(C)cc1C)NNc1ccc(Cl)c(C(N)=O)c1`, the inhibition was 11% (inactive).
To `O=C(CC1SC(=Nc2ccccc2)N(c2ccccc2)C1=O)Nc1ccccc1` (stereo not drawn) belongs 58% (active).
On to `COc1ccc(C(=O)NC(=S)Nc2ccc(-c3nc4ccc(C)cc4o3)cc2)cc1Br`, for which the inhibition is 60% (active).
Regarding `Cc1ccc2cccc(OS(=O)(=O)c3cc(Cl)c(Cl)cc3Cl)c2n1`, the inhibition is 43% (inactive).
As for `COc1ccccc1NC(=O)c1ccc(-c2ccc([N+](=O)[O-])cc2OC)o1`, the inhibition was 30% (inactive).
To `CCOC(=O)c1sc(NC(=O)COc2ccccc2C)c(C(=O)OCC)c1C` belongs 19% (inactive).
With `COc1ccc(C2C(C#N)=C(N)OC3=C2C(=O)CC(c2ccccc2)C3)cc1C` (stereo not drawn) the figure was 9% (inactive); with `Cc1cc([N+](=O)[O-])ccc1-c1ccc(/C=C2\C(=O)NC(=O)N(Cc3ccccc3)C2=O)o1`, 60% (active).
To `Cc1ccc(/C=C2/SC(=S)NC2=O)cc1[N+](=O)[O-]` belongs 8% (inactive); to `CCOc1ccc(C(=O)NC(=S)Nc2ccc3oc(-c4cccc(F)c4)nc3c2)cc1[N+](=O)[O-]`, 58% (active).
With `N#C/C(=C\c1ccc(I)o1)c1ccccc1`, the inhibition is 41% (inactive).
With `COc1ccc(Nc2ccc(N)cc2)cc1` the figure was 19% (inactive); with `CCOC(=O)c1ccc(N2NC(=O)/C(=C/c3cc(I)cc(I)c3O)C2=O)cc1`, 57% (active); with `CN1c2ccccc2-c2ccccc2C12C=Cc1cc(Br)cc(Br)c1O2` (stereo not drawn), 17% (inactive).
Take `O=[N+]([O-])c1ccccc1S(=O)(=O)NCCSCc1ccc(Cl)cc1`: the inhibition was 50% (active).
For the compound `O=C(N/N=C/c1ccc(O)cc1)c1ccc([N+](=O)[O-])cc1`, the inhibition was 0% (inactive).
To `Cc1ccc(-n2nc3cc(C)c(NC(=O)/C=C/c4cccc([N+](=O)[O-])c4)cc3n2)cc1` belongs 12% (inactive); to `CC1=C(C(=O)OCCc2ccccc2)C(c2ccc(O)cc2)C2=C(CCCC2=O)N1` (stereo not drawn), 2% (inactive).
To `CCOc1cc(C(=O)Nc2ccc(NC(=O)c3cc4ccccc4o3)c(OC)c2)cc(OCC)c1OCC` belongs 11% (inactive).
With `O=C(COc1ccc([N+](=O)[O-])cc1)Nc1ccc2oc(-c3ccc(Br)cc3)nc2c1` the figure was 14% (inactive).
Consider `Cc1cc(C)cc(-n2c(C)cc(/C=N/NC(=O)c3cccnc3)c2C)c1`, for which the inhibition was 13% (inactive).
Consider `COC(=O)C1=C(C)N(Cc2cccnc2)C(=O)/C1=C\c1ccc(Br)cc1`, for which the inhibition is 14% (inactive).
With `COc1ccc2nc(N/C(N)=N/S(=O)(=O)c3ccc(C)cc3)nc(C)c2c1`, the inhibition is 5% (inactive).
With `O=C(O)C1C2CC=CC2c2cc(Oc3ccccc3)cc3c2N1CC1CC=CC31` (stereo not drawn) the figure was 40% (inactive).
To `COc1cc([N+](=O)[O-])ccc1NC(=O)c1cc2ccccc2cc1OC` belongs 53% (active); to `O=C(NCCc1ccccc1)/C(=C/c1ccco1)c1ccccc1`, 2% (inactive).
In the case of `Cc1cc(C)c2c(=O)[nH]c(SCC(=O)c3ccc(F)cc3)nc2n1`, the inhibition was 11% (inactive).
With `CCc1ccc2oc(-c3ccc(NC(=S)NC(=O)c4cccc(F)c4)cc3)nc2c1` the figure was 59% (active); with `Cc1cc(-c2ccc(C)o2)c(C#N)c(SCC(=O)c2ccccc2)n1`, 1% (inactive).
With `Cc1ccc(C(=O)Nc2ccc3nn(-c4cccc([N+](=O)[O-])c4)nc3c2)cc1` the figure was 54% (active); with `CC(C)Cn1nc(-c2ccccc2)c2ccccc2c1=O`, 18% (inactive).
Regarding `COC(=O)c1ccc(C2N(O)C3CCCCC3N2O)cc1` (stereo not drawn), the inhibition is 15% (inactive).
To `O=C(/C=C/c1ccco1)Nc1ccc2nn(-c3ccccc3)nc2c1` belongs 24% (inactive); to `O=C(Nc1ccccc1Cl)c1ccc(N2C(=O)c3ccccc3C2=O)cc1`, 16% (inactive); to `Cc1c(-c2ccc(/C=N/N=C3/NC(=O)CS3)o2)ccc([N+](=O)[O-])c1C`, 45% (inactive).
`N#C/C(=C\Nc1ccccc1Cl)c1nc(-c2ccc(Br)cc2)cs1`: the inhibition was 2% (inactive).
To `COc1ccc(OC)c(C(=O)N/N=C/c2ccccn2)c1` belongs 3% (inactive); to `Cc1onc(-c2ccccc2Cl)c1C(=O)N1CCN(c2ccc(Cl)cc2[N+](=O)[O-])CC1`, 55% (active).
On to `O=C1C2C3C=CC(C3)C2C(=O)N1/N=C/c1ccccc1I` (stereo not drawn), for which the inhibition is 0% (inactive).
As to `Cc1ccc(-c2noc(-c3cccc(I)c3)n2)cc1`, the inhibition was 7% (inactive).
As for `Cc1[nH]n(-c2ccccc2)c(=O)c1N=Nc1ccccc1Br`, the inhibition is 5% (inactive).
As to `COc1ccc(CC(=O)Nc2ccc(Br)c(C)c2)cc1OC`, the inhibition was 12% (inactive).
With `O=C(COc1ccc(Cl)cc1Cl)Nc1ccc(-c2nc3ccccc3s2)c(O)c1`, the inhibition was 27% (inactive).
With `COc1cc(Br)cc2c1OC1(C=C2)c2ccccc2-c2ccccc2N1C` (stereo not drawn) the figure was 50% (active).
Consider `O=C(/C=C/c1ccc(-c2ccc(Cl)c(Cl)c2)o1)c1ccco1`, for which the inhibition was 2% (inactive).
Turning to `Cc1cc(OC(=O)C2CC2)c2c(C)c(Cc3ccccc3)c(=O)oc2c1`, the inhibition was 55% (active).
To `CCC1CCc2c(sc(NC(=O)CCC(=O)O)c2C#N)C1` (stereo not drawn) belongs 2% (inactive); to `Cc1ccccc1N1C(=O)C2C3c4ccccc4C(C)(c4ccccc43)C2C1=O` (stereo not drawn), 0% (inactive); to `Cc1cccc(N2C(=O)c3ccc(-c4nc5ccccc5c(=O)o4)cc3C2=O)c1C`, 10% (inactive).
To `COc1ccc(N2CCSC2c2ccco2)cc1` (stereo not drawn) belongs 0% (inactive).
To `Cc1ccc(N2C(=O)NC(=O)/C(=C/c3ccc(O)c(O)c3)C2=O)cc1` belongs 33% (inactive).
`COc1cc(C=C2C(=O)N(C)C(=O)N(C)C2=O)ccc1OCCOc1ccc(C)cc1`: the inhibition was 11% (inactive).
With `Cc1ccc(-c2nc3ccccc3o2)cc1NC(=O)Cc1ccccc1` the figure was 18% (inactive); with `O=C1NC(=Nc2ccc(F)cc2)S/C1=C/c1cccc(Br)c1`, 40% (inactive); with `COc1ccc2c(c1)-c1c(ssc1=S)C(C)(C)N2C(=O)c1ccccc1Br`, 27% (inactive).
With `COc1ccc(O)c(CN2CCCCC2)c1`, the inhibition is 4% (inactive).
To `CCC(Oc1ccccc1)C(=O)Nc1cc(OC)c(Cl)cc1OC` (stereo not drawn) belongs 12% (inactive).
Regarding `CCOC(=O)c1ccc2c(c1)C1C=CCC1C(c1ccc(Br)cc1)N2` (stereo not drawn), the inhibition was 31% (inactive).
With `O=C(NC(=S)Nc1ccccc1[N+](=O)[O-])c1ccc(-c2ccccc2)cc1` the figure was 13% (inactive).

The inhibition is the share of the control response that was lost under treatment.
